The values that follow come from PubChem BioAssay (Tox21).

Inconclusive results are not listed. Where a call stands in place of a potency, no number is given. Active and inactive are the calls of the source. Calls come from the whole dose curve; as a rule, active = well fitted activation curve with a large enough effect in the repeat runs; inconclusive = weak or mixed curves; inactive = no such curve, though single readings can be large or run the other way.
Potency is the fitted concentration of half-maximal effect.

This assay addresses Nuclear receptor subfamily 1 group I member 2 (Homo sapiens) (UniProt O75469). The assay can be described thus: CYP3A4 induction through human pregnane X receptor (PXR) by small molecules, qHTS assay (AID 1346984). Note: nearly all actives have a fitted effect of over 40% in size. As to conditions: DPX-2 HepG2 PXR, CYP3A4-luciferin luminescence, 24 h; series mostly up to 46.1 µM. The source says:
National Center for Advancing Translational Sciences [NCATS]
NIH Chemical Genomics Center [NCGC]
U.S. Environmental Protection Agency [EPA]
National Institutes of Environmental Health Sciences [NIEHS]
National Toxicology Program [NTP]
The Pregnane X receptor (PXR), a ligand activated nuclear receptor plays a critical role in the regulation of genes involved in drug metabolism and transporters. Activation of PXR is responsible for unwanted adverse drug reactions. PXR binds xenobiotics and when compounds interact with PXR enhances the expression of CYP3A genes. Identifying the compounds with the potential for PXR activation and CYP3A4 induction can be of importance in improving the efficacy of drugs with less toxicity and avoiding drug-drug interactions.
DPX-2 (Puracyp, Inc.) cell lines, used for screening against human PXR activation has HepG2 cells co-transfected with a PXR response element and a luciferase construct containing CYP3A4 promoter. Increase in luciferase activity can be used to identify the compounds that cause the induction of CYP3A4.
DPX-2 cells were dispensed at 2,000 cells per well in 5uL of assay medium into white, solid-bottom 1536-well plates using a Multidrop Combi dispenser (Thermo Scientific). The assay plates were incubated at 37C for 5hr before transferring 23nL of test compounds dissolved in DMSO and positive control via Pintool station (Wako). The assay plates were incubated at 37C for 24hr. After 24hr compound treatment, 1uL of 3uM (final concentration) P450 substrate (P450-Glo CYP3A4 screening system with Luciferin-IPA, Promega) was added by a Flying Reagent Dispenser (FRD, Aurora Discovery). The assay plates were incubated for 3hr at 37C. Then 5ul One-Glo assay reagent (Promega) was added to each plate by an FRD and following 30 min incubation at room temperature, luciferase activity was quantified on a ViewLux plate reader (Perkin Elmer).
(In general: Quantitative high-throughput screening tests each substance at several concentrations.)
With `FCOC(C(F)(F)F)C(F)(F)F`, the Potency result is “inactive”.

In the case of `Cc1cc(C(=O)NNCc2ccccc2)no1`, the Potency result was “inactive”. For `COc1ccc(CCNC[C@H](O)c2ccc(O)cc2)cc1OC` the value was “inactive”. Consider `C[C@H](CCCC(C)(C)O)[C@H]1CC[C@H]2[C@@H]3CC=C4C[C@@H](O)CC[C@]4(C)[C@H]3CC[C@]12C`, for which the Potency result was “inactive”. The entry for `C=C1CC[C@H](O)CC1=C/C=C1\CCC[C@]2(C)[C@@H]([C@H](C)CC[C@@H](O)C(C)(C)O)CC[C@@H]12` is “inactive”; for `CO/N=C(\C(=O)N[C@@H]1C(=O)N2C(C(=O)O)=CCS[C@H]12)c1csc(N)n1` it is “inactive”; for `CO[C@H]1C[C@@H]2CC[C@@H](C)[C@@](O)(O2)C(=O)C(=O)N2CCCC[C@H]2C(=O)O[C@H]([C@H](C)C[C@@H]2CC[C@@H](OCCO)[C@H](OC)C2)CC(=O)[C@H](C)/C=C(\C)[C@@H](O)[C@@H](OC)C(=O)[C@H](C)C[C@H](C)/C=C/C=C/C=C/1C` it is “inactive”. The entry for `Oc1cc(O)cc(O)c1` is “inactive”; for `O=C(NNCS(=O)(=O)O)c1ccncc1` it is “inactive”. As to `CCCCC[C@H](O)/C=C/[C@H]1[C@H](O)CC(=O)[C@@H]1CCCCCCC(=O)O`, the Potency entry was “inactive”.

As for `CC[C@@H](C(=O)O)[C@@H]1O[C@@H]([C@@H](C)[C@H](O)[C@H](C)C(=O)[C@H](CC)[C@H]2O[C@]3(C=C[C@@H](O)[C@]4(CC[C@@](C)([C@H]5CC[C@](O)(CC)[C@H](C)O5)O4)O3)[C@H](C)C[C@@H]2C)[C@@H](C)C[C@@H]1C`, the Potency entry is “inactive”.

With `C=CC1=C(C)C2=CC3=NC(=C(CC(=O)[O-])C4=NC(=C(C)C4=C([O-])[O-])C=c4[n-]c(c(C)c4CC)=CC1=N2)C(CCC(=O)[O-])C3C.[Cu+2].[Na+].[Na+].[Na+]` (stereo not given), the Potency result is “inactive”.

Regarding `CCOC(=O)c1c[nH]c2cc(OCC(C)C)c(OCC(C)C)cc2c1=O`, the Potency result is “inactive”. For `[O]=[Bi][O][Bi]=[O]` the value was “inactive”; for `CC(CN(C)C)CN1c2ccccc2Sc2ccc(C(F)(F)F)cc21` (stereo not given), 12.6 µM (active).

For the molecule `Nc1nc2c(c(=O)[nH]1)N(C=O)C(CNc1ccc(C(=O)N[C@@H](CCC(=O)O)C(=O)O)cc1)CN2` (stereo not given in full), the Potency result is “inactive”. The entry for `CC[C@H](C)[C@@H]1NC(=O)[C@H](Cc2ccc(O)cc2)NC(=O)[C@@H](N)CSSC[C@@H](C(=O)N2CCC[C@H]2C(=O)N[C@@H](CC(C)C)C(=O)NCC(N)=O)NC(=O)[C@H](CC(N)=O)NC(=O)[C@H](CCC(N)=O)NC1=O` is “inactive”. The entry for `CC(C)Cc1ccc([C@@H](C)C(=O)NS(C)(=O)=O)cc1` is “inactive”; for `CN(C)CC/C=C1/c2ccccc2CSc2ccccc21` it is “inactive”. The entry for `CC(C)CN(C[C@@H](OP(=O)(O)O)[C@H](Cc1ccccc1)NC(=O)O[C@H]1CCOC1)S(=O)(=O)c1ccc(N)cc1` is “inactive”; for `CC(C)CCCC(C)NC(C)C` (stereo not given) it is “inactive”. With `CC(Oc1ccccc1)C(=O)N[C@@H]1C(=O)N2[C@@H]1SC(C)(C)[C@@H]2C(=O)O` (stereo not given in full), the Potency entry is “inactive”.

Consider `CC(=O)N=c1sc(S(N)(=O)=O)nn1C`, for which the Potency result is “inactive”. The entry for `CC(=O)Nc1c(I)c(C(=O)O)c(I)c(N(C)C(C)=O)c1I` is “inactive”. For `CCN(CC)CCOCCOC(=O)C(CC)(CC)c1ccccc1` the value was 31.6 µM (active); for `CCOc1ccc(N=Nc2ccc(N)cc2N)cc1`, “inactive”; for `O=C(O)c1nc(=O)[nH]c(=O)[nH]1`, “inactive”. The figure for `CCN(CC)CCOc1ccc(-c2nc3cc(Cl)ccc3s2)cc1` is 12.6 µM (active).

Turning to `Nc1ncnc2c1ncn2CCOCP(=O)(O)O`, the Potency entry was “inactive”. For `CCC(C)[C@@H](N)C(=O)O` (stereo not given in full) the value was “inactive”; for `O=C1c2ccccc2C(=O)C1c1ccc(Cl)cc1`, “inactive”. For the molecule `NC(=O)c1ccc[n+]([C@@H]2O[C@H](COP(=O)([O-])OP(=O)(O)OC[C@H]3O[C@@H](n4cnc5c(N)ncnc54)[C@H](O)[C@@H]3O)[C@@H](O)[C@H]2O)c1`, the Potency result is “inactive”. The entry for `CC[C@@]1(O)C[C@H](O[C@H]2C[C@H](N(C)C)[C@H](O[C@H]3C[C@H](O)[C@H](O[C@H]4CCC(=O)[C@H](C)O4)[C@H](C)O3)[C@H](C)O2)c2c(cc3c(c2O)C(=O)c2c(O)cccc2C3=O)[C@H]1C(=O)OC` is “inactive”; for `CC(C)CN(C[C@@H](O)[C@H](Cc1ccccc1)NC(=O)O[C@@H]1CCOC1)S(=O)(=O)c1ccc(N)cc1` it is “inactive”; for `COc1cc2c(cc1OC)[C@@H](c1ccccc1)CN(C)CC2` it is “inactive”. The entry for `O=C1C(=O)c2ncccc2-c2cccnc21` is “inactive”; for `FC(F)(F)C(F)(F)C(F)(F)C(F)(F)C(F)(F)C(F)(F)F` it is “inactive”; for `c1ccc2cc(C3=NCCN3)ccc2c1` it is “inactive”. The entry for `O=P(O)(O)OC[C@H](O)CO` is “inactive”; for `CCCCCCCCCCCCCCCCCCCCCCO` it is “inactive”.
